Reference: PubChem BioAssay AID504327 (National Center for Advancing Translational Sciences (NCATS), 2011)
“And” between values parts separate entries of the source, which are not always exact repeats. Identical values can stand only once. The campaign covered roughly 390,000 compounds. About 820 (0.21%) were called active. Another 3% or so got no clear call; they are omitted. This is one part of a sample in which actives are shown more often than they occur. Calls come from the whole dose curve; as a rule, active = well fitted inhibition curve with a large enough effect; inconclusive = small, poorly fitted or top-dose-only effect, or another doubt; inactive = no such curve, though single readings can be large or run the other way. The source holds several records for some structures; these can differ, active in one and inactive in another.

target: Histone acetyltransferase KAT2A (Homo sapiens) (UniProt Q92830); assay: qHTS Assay for Inhibitors of GCN5L2; conditions: GCN5L2 HAT assay, ThioGlo1 CoA-SH fluorescence; series mostly up to 58.9 µM; activity change, negative = inhibition: at the top concentration
Sequence (Q92830 whole entry, looked up): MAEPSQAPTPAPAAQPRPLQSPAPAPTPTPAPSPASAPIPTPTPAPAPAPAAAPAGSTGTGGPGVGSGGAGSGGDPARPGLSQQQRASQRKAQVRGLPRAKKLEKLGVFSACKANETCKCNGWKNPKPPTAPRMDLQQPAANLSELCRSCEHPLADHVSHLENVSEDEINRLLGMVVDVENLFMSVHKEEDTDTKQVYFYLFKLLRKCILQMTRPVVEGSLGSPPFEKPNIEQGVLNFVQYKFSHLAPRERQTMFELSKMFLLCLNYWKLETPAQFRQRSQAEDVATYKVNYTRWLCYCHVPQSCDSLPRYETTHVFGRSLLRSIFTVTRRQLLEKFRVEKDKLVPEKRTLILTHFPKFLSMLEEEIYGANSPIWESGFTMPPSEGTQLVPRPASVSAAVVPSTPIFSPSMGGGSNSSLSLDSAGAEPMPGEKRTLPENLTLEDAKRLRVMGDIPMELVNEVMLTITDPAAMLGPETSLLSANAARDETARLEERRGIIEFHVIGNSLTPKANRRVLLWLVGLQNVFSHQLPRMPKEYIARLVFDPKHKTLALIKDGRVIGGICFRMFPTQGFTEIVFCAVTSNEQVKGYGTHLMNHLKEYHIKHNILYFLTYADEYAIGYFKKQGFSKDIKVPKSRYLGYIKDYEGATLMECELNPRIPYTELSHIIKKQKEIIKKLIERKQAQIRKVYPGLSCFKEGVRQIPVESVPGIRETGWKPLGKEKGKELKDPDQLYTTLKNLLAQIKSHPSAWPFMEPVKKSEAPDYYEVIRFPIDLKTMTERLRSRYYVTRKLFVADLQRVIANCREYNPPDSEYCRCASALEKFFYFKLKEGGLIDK
In short: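 Free CoA generated was detected with ThioGlo1 (50uM) fluorescence at Ex340nm/Em540nm, read immediately and after 20 min at room temperature. Enzyme, 20 nM in HEPES pH 7.5 buffer, saw compounds 15 min before adding 75uM H3(1-25) peptide and 70uM acetyl-CoA.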
% is set by controls: 0 for no effect and ±100 for the full control effect; potency is the fitted concentration of half-maximal effect.

Compound	activity change, negative = inhibition	Potency
CC(C)Cn1c(=O)c2ccccc2n2c(-c3cccc(Cl)c3)nnc12		inactive
CCOC(=O)C(Cc1ccc(N)cc1)N1C(=O)c2ccccc2C1=O (configuration not stated)	-5.43% (inactive)	
OCC(CO)NC1C[C@](O)(CO)[C@@H](O)[C@H](O)[C@H]1O (some centres not stated)	8.63% (inactive)	
O=C(c1cc(C(F)(F)F)cc(C(F)(F)F)c1)N1CCC[C@@]2(CCN(c3ccccn3)C2)C1	-8.29% (inactive)	
CC1O[C@@H](Oc2c(-c3ccc(O)c(O)c3)oc3cc(O)cc(O)c3c2=O)C(O)C(O)C1O (some centres not stated)	10.8% (inactive)	
O=C(Nc1cccc(C(F)(F)F)c1)c1ccc(N2CCNCC2)c([N+](=O)[O-])c1	-2.11% (inactive)	
CC(N)(C(=O)O)c1ccc(-c2nn[nH]n2)cc1 (configuration not stated)	2.68% (inactive)	
NCCCNCCCCN(CCCN)/[N+]([O-])=N/O	-12.4% (inactive)	
C=CCOC(=O)C(=C)C	0% (inactive)	
COc1ccc(CNC(=O)C(Cc2ccccc2)n2cccc2)cc1 (configuration not stated)	-4.02% (inactive)	
O=Cc1c(Nc2ccccc2Cl)nc2ccccn2c1=O		22.4 µM (active)
O=C1C(c2[nH]c3ccccc3c2O)=Nc2ccccc21	-21.1% (inactive)	
O=C1C(c2ccccn2)=[N+]([O-])c2ccccc21	-19% (inactive)	
O=Cc1c(N2CCN(c3cccc(Cl)c3)CC2)nc2ccccn2c1=O	0.398% (inactive)	
NC(=O)C(=O)N/N=C/c1ccc([N+](=O)[O-])o1	16.5% (inactive)	
CC(C)C(NS(=O)(=O)c1ccc(-c2ccc(Br)cc2)cc1)C(=O)O (configuration not stated)	0% (inactive)	
FCOC(C(F)(F)F)C(F)(F)F	5.6% (inactive)	
COc1ccc(-c2nc3cnc(OC)nc3n(Cc3ccc(F)cc3)c2=O)cc1	-23.8% (inactive)	
C[C@]12CC[C@@H]3C(=CCc4cc(O)ccc43)[C@@H]1CCC2=O	-0.875% [at 21.4 µM] (inactive)	
O=C(Oc1cc(OC(=O)c2ccccc2)c2c(c1)OC(c1ccc(OC(=O)c3ccccc3)c(OC(=O)c3ccccc3)c1)[C@@H](OC(=O)c1ccccc1)C2)c1ccccc1 (some centres not stated)	6.73% (inactive)	
CC(C)(O)c1ccccc1CC[C@H](SCC1(CC(=O)O)CC1)c1cccc(/C=C/c2ccc3ccc(Cl)cc3n2)c1		20 µM (active)
O=c1[nH]c2ccccc2n2c(-c3ccccc3)nnc12		22.4 µM (active)
Nc1nc2c(nc(Cl)n2C2OC(CO)C(O)C2O)c(=O)[nH]1 (configuration not stated)	-3.22% (inactive)	

Compound	activity change, negative = inhibition	Potency
O=C(c1ccncc1)N1CCC2(CCN(Cc3cc(C(F)(F)F)cc(C(F)(F)F)c3)CC2)CC1	-0.448% (inactive)	
Oc1c(Cl)cc(Cl)c(Cl)c1Cc1c(O)c(Cl)cc(Cl)c1Cl		12.6 µM (active)
COc1cccc(Cn2c(=O)cnc3cncnc32)c1	-10.4% (inactive)	
N#CCCn1c(=O)c(-c2cc(F)cc(F)c2)nc2cnc(Oc3ccccc3)nc21	-10.8% (inactive)	
CC(C)=CCN1CCC2(CCc3ccccc32)CC1	4.12% (inactive)	
Cc1ccccc1NC(=O)c1cnn(-c2ccccc2)c1NC(=O)c1ccco1	-1.21% (inactive)	
CCc1nc(-c2cc(S(=O)(=O)N3CCN(c4ccc(OC)cc4)CC3)ccc2OC)no1		25.1 µM (active)
OCCN1CCN(CC/C=C2\c3ccccc3Sc3ccc(C(F)(F)F)cc32)CC1	4.51% [at 21.4 µM] (inactive)	
CC(C)(C)C(=O)Nc1ccc(-c2cn3cccnc3n2)cc1	-29.9% (inactive)	
COc1ccc(S(=O)(=O)N2CCN(c3ccc(F)cc3)CC2)cc1-c1noc(C)n1	-5.52% (inactive)	
CC(C)[C@H]1CC[C@@H](C)C[C@H]1O	5.9% [at 0.501 µM] (inactive)	
C=C1C(=O)C23C(O)C1CCC2[C@]12COC3(O)C(O)C1C(C)(C)CC[C@H]2O (some centres not stated)	-7.65% (inactive)	
CCCCCCCCCCCC(=O)O	-5.79% (inactive)	
Oc1ccc(-c2c(-c3ccccc3)nn3c(C(F)(F)F)cc(C(F)(F)F)nc23)cc1	2.29% (inactive)	
COc1ccc(NC(=O)COCc2cc(-c3ccco3)on2)cc1	-2.39% (inactive)	
CC1(C)C=CC(=O)[C@]2(C)C1CC(=O)[C@]1(C)C2CC[C@@]2(C)C(c3ccoc3)OC(=O)C3OC321 (some centres not stated)	23.3% (inactive)	
COCCn1c(=O)c(-c2cccs2)nc2cncnc21	-22.2% (inactive)	
Cc1ccnc(-n2sc3ccccc3c2=O)n1		3.16 µM (active)
COc1ccc2[nH]cc(CCNc3nc(-c4cccc(NS(C)(=O)=O)c4)nc4ccccc34)c2c1	-9.04% (inactive)	
Cc1cccn2c(=O)c(C=O)c(Nc3ccc(S(N)(=O)=O)cc3)nc12	-4.25% (inactive)	
O=C(O)CCCCC(=O)O	58.8% (inactive)	
COc1cc(OC)cc(C(=O)NC(=S)N2CCN(c3ccc(C(F)(F)F)cc3[N+](=O)[O-])CC2)c1		2 µM (active)
O=c1cc(-c2ccccc2)n2c(SCc3ccccc3)nnc2[nH]1		inactive

Compound	activity change, negative = inhibition	Potency
FC(F)(F)Oc1ccc(-c2cn3cccnc3n2)cc1	-8.87% (inactive)	
COc1ccccc1-c1nc(NCc2cccs2)c2ccccc2n1	-21.4% (inactive)	
CO[C@@]12[C@@H](COC(N)=O)C3=C(C(=O)C(C)=C(N)C3=O)N1C[C@@H]1N[C@@H]12	-20.7% (inactive)	
CC1C(=O)Nc2ccc(S(=O)(=O)N3CCN(c4ccccc4F)CC3)cc2NC1=O (configuration not stated)		39.8 µM (active)
Cc1cn([C@H]2CC(F)[C@@H](CO)O2)c(=O)[nH]c1=O (some centres not stated)	-0.475% (inactive)	
COC(=O)N1CCC2(CCCN(c3ccncc3)C2)CC1	-8.99% (inactive)	
Cc1ccc(C)n1C(Cc1ccccc1)C(=O)O (configuration not stated)		22.4 µM (active)
CCOC(=O)C1=C(C)Nc2sc(C(=O)c3ccc(Br)cc3)c(N)c2C1c1ccc(C(=O)OC)cc1 (configuration not stated)	-19.5% (inactive)	
O=C(/C=C/c1cccc(F)c1)NC1CC1	-6.39% (inactive)	
COc1ccc(N2CCN(S(=O)(=O)c3ccc4c(c3)NC(=O)C(C)C(=O)N4)CC2)cc1 (configuration not stated)	-3.08% (inactive)	
COC(=O)c1sc2[nH]c(=S)n(N)c(=O)c2c1C	-14.2% (inactive)	
CCN(c1ccccc1)S(=O)(=O)c1cc(C(=O)NCc2ccccn2)ccc1C	-1.59% (inactive)	
O=c1c(CCc2ccccc2)nc2cnc(N3CCNCC3)nc2n1Cc1cccs1	-17.2% (inactive)	
Fc1ccc(Cl)cc1-c1nc(Nc2ccncc2)c2nccnc2n1	-19.4% (inactive)	
Cn1cc(-c2nc3cnc(N4CCNCC4)nc3n(CCc3ccccc3)c2=O)c2ccccc21	-14.4% (inactive)	
COc1ccc(-c2cn3cccnc3n2)cc1		31.6 µM (active)
COc1ccc(C(=O)N2CCC3(CC2)CCN(c2ccccn2)CC3)cc1	7.2% (inactive)	
C=C(C)C1CC=C(CO)CC1 (configuration not stated)	0.773% (inactive)	
H-EHIPA-OH	18.8% (inactive)	
COc1ccccc1CNc1ncnc2ccc(-c3c(C)noc3C)cc12	-14.3% (inactive)	
Cc1nc2cnc(N3CCNCC3)nc2n(CCc2ccccc2)c1=O	-21.2% (inactive)	
C#CCCCCCCCCCCCCCCCC(=O)O		inactive and 11.2 µM (active)
O=C(Cc1ccc(S(=O)(=O)N2CCOCC2)s1)N1CCN(c2ccc(C(F)(F)F)cc2[N+](=O)[O-])CC1	-13.7% (inactive)	

Compound	activity change, negative = inhibition	Potency
COc1ccc(CNc2ncncc2-c2ccccc2C)c(OC)c1	-21.1% (inactive)	
N#Cc1cccc(-c2nc3cnc(N4CCNCC4)nc3n(C3CC3)c2=O)c1		28.2 µM (active)
CCCCCCn1nnc2sc(-c3ccccc3)cc2c1=O		inactive
CC1=C(/C=C/C(C)=C/C=C/C(C)=C/C=C/C=C(C)/C=C/C=C(C)/C=C/C(=O)[C@]2(C)C[C@@H](O)CC2(C)C)C(C)(C)C[C@H](O)C1	-12.7% (inactive)	
CC(C)c1ccc(Cn2c(COc3ccccc3)nc3ccccc32)cc1	-16.6% (inactive)	
Nc1nc2c(ncn2[C@@H]2O[C@H](COP(=O)(O)OP(=O)(O)OP(=O)(O)O)[C@@H](O)C2O)c(=O)[nH]1 (some centres not stated)	-12.8% (inactive)	
O=C(c1ccc(S(=O)(=O)N2CCCC2)cc1)N1CCN(c2ccccc2F)CC1	-15.7% (inactive)	
CCCCOC(=O)Cn1c(=O)n(CC(=O)OCCCC)c2cc(C)ccc21		31.6 µM (active)
Oc1ccc(Cl)c2c1CCC2	-11.3% (inactive)	
Nc1nc2nc(Cl)[nH]c2c(=O)[nH]1	2.74% (inactive)	
O=C(Cc1ccccc1)Nc1c(C(=O)N2CCCCCC2)cnn1-c1ccccc1	-0.211% (inactive)	
Cc1ccc(-c2nn(-c3ccccc3)cc2/C=C2\SC(=S)N(CCCCCC(=O)O)C2=O)o1		25.1 µM (active)
O=C(CN(c1cc(C(F)(F)F)ccc1Cl)S(=O)(=O)c1ccccc1)NCc1cccnc1	-8.69% (inactive)	
COCCn1c(=O)c(CCc2ccccc2)nc2cncnc21	-6.53% (inactive)	
COc1c2c(cc3occ(-c4ccc5c(c4)OCO5)c(=O)c13)OC(C)(C)C=C2	-15.3% (inactive)	
CCOc1ccc(NC(=O)c2ncoc2-c2ccco2)cc1	-0.384% (inactive)	
COc1ccc(CNc2ncncc2-c2ccccc2OC)c(OC)c1	-13.3% (inactive)	
Cc1ccc(CC2(O)CCN(CCOc3ccc(O)cc3)CC2)cc1	-13.7% (inactive)	
COc1ccc(-c2nc3ccc(C(=O)NCc4ccc(C)cc4)cc3nc2-c2ccc(OC)cc2)cc1	-0.354% (inactive)	
COc1ccc(C(=O)N2CCC3(CCCN(C(c4ccccc4)c4ccccc4)C3)CC2)cc1	-8.68% (inactive)	
CC[C@H](C)[C@H](NC(=O)[C@@H](N)CCC(=O)O)C(=O)N[C@@H](CC(C)C)C(=O)N[C@@H](CC(=O)O)C(=O)N[C@H](C(=O)N1CCC[C@H]1C(=O)N[C@@H](CO)C(=O)N[C@H](C(=O)O)[C@@H](C)O)C(C)C	21.2% (inactive)	
COc1cc2c(cc1OC)[C@@H](Cc1cc(OC)c(OC)c(OC)c1)[N+](C)(CCCOC(=O)CC/C=C/CCC(=O)OCCC[N+]1(C)CCc3cc(OC)c(OC)cc3[C@H]1Cc1cc(OC)c(OC)c(OC)c1)CC2 (some centres not stated)	-0.503% (inactive)	
CC(C)=CC1C(C(=O)O)C1(C)C (configuration not stated)	-4.75% (inactive)	

Compound	activity change, negative = inhibition	Potency
CC1CC2C3CCC4=CC(=O)C=C[C@]4(C)[C@@]3(F)[C@@H](O)C[C@]2(C)[C@@]1(O)C(=O)CO (some centres not stated)	-2.41% (inactive)	
Cc1ccc(S(=O)(=O)N2CCN(C(=O)c3ccccc3-c3nc4ccccc4s3)CC2)c(C)c1	1.58% (inactive)	
FC(F)(F)C1CCCN(c2nsc3ccccc23)C1 (configuration not stated)		2.82 µM (active)
CC(C)(O)CCC(O)[C@@](C)(O)C1CC[C@]2(O)C3=CC(=O)C4CC(O)C(O)C[C@]4(C)C3CC[C@]12C (some centres not stated)	2.5% (inactive)	
O=C(c1ccco1)N1CCC[C@@]2(CCN(c3ccccc3)C2)C1	-8.32% (inactive)	
CC(=O)OCC(=O)[C@@]1(O)CCC2C3CCC4=CC(=O)CC[C@]4(C)C3C(=O)C[C@]21C (some centres not stated)	22% (inactive)	
CC(=O)NC(=O)c1ccccc1O	-2.65% (inactive)	
CC(=O)N1CCN(C(=O)c2cc(-c3ccc(Cl)s3)nc3ccccc23)CC1	-8.36% (inactive)	
O=c1c(-c2cc(F)cc(F)c2)nc2cnc(Oc3ccccc3)nc2n1C[C@H]1CCCO1	-28.4% (inactive)	
O=c1c(O)c(-c2ccc(O)cc2)oc2ccccc12	-23.8% (inactive)	
CCOC(=O)C1C/C(=C\C(C)=O)c2cccc(C(F)(F)F)c2O1 (configuration not stated)	8.45% [at 88.6 µM] (inactive)	
CCCCCCCC/C=C\CCCCCCCC(=O)OC[C@H](CO)OC(C)=O	-5.32% (inactive)	
O=C(c1csnn1)N1CCC2(CC1)CN(c1ncccn1)C2		inactive
O=C(O)CCC(=O)O	21.2% (inactive)	
CC(C)C1=CC2=CC[C@@H]3[C@](C)(CO)CCC[C@]3(C)C2CC1 (some centres not stated)	-17.6% (inactive)	
COc1ccc(N2CCN(S(=O)(=O)c3ccc(-c4coc(C)n4)cc3)CC2)cc1	-1.94% (inactive)	
CC(=O)N(c1ccc2oc(=O)sc2c1)S(=O)(=O)c1ccc(C)cc1	-8.64% (inactive)	
NC(=O)c1sc(-c2ccsc2)cc1N	-5.86% (inactive)	
Cc1c(C)n(Cc2ccc(Cl)cc2)c2ccc(C(=O)N3CCN(c4ccccc4F)CC3)cc12	3.04% (inactive)	
Cc1ccc(Cl)cc1NC(=O)C(C)n1nnc2sc(-c3ccccc3)cc2c1=O (configuration not stated)		31.6 µM (active)
